TDP1 inh – blocks human tyrosyl-DNA phosphodiesterase 1; Potency, µM (series often up to 130 µM), without a hit: top-dose activity change, negative = inhibition, usual class: inhibitors; recombinant TDP1, AlphaScreen DNA substrate cleavage; 0.28% of 350,000 active; Q9NUW8; further: potency means the concentration at half of the fitted maximal effect; nearly all actives have a fitted effect of over 40% in size
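Recombinant E. coli-expressed Tdp1 (1 nM) preincubated with compound 15 min at RT, then 5'-biotin/3'-phosphotyrosine-FITC DNA substrate (15 nM) added for 5 min. AlphaScreen beads (10 ug/ml) added, 10 min RT; tyrosine-FITC cleavage read as signal loss.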
Six1-Eya2 inh – Six1/Eya2 interaction inhibition | Q15475+O00167 | AlphaScreen GST-Six1/His-Eya2 binding, biochemical; active compounds read low | activity change, % (concentration not given with the values) | 0.56% of 360,000 active; in the data active means activity change below about -65%; inconclusive means mostly about -30% to -63%
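Homogeneous AlphaScreen proximity assay pairing GST-Six1 with His-tagged Eya2 (added as 5X mix: 250 nM and 500 nM) in 50 mM Tris pH 8.0, 300 mM NaCl, 1 mM TCEP. Glutathione donor and nickel acceptor beads; 1 h, 37 °C, dark.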
DT40 TDP1 no CPT – qHTS for Inhibitors of human tyrosyl-DNA phosphodiesterase 1 (TDP1): qHTS in cells in absence of CPT | 15% of 420,000 active | DT40 Tdp1-/- hTDP1 cells, no CPT, ATP luminescence, 48 h | Potency, µM (doses to about 46.2 µM), for the others: at the top dose activity change, negative = growth inhibition, most hits filed as inhibitors; further: potency means the concentration at half of the fitted maximal effect; nearly all actives have a fitted effect of over 55% in size
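Cells were dispensed at 400 per well, compounds added by pin tool, plates incubated ≥48 hr at 37 °C, then CellTiter-Glo added for 30 min at room temperature before luminescence reading. Line: DT40 Tdp1-/- complemented with hTDP1; camptothecin omitted.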
IL1B secr inh – inhibitors of inflammasome signaling (IL-1 beta secretion); THP-1 LPS/ATP IL-1B secretion, AlphaLISA, 16 h; active compounds read low; 4.7% of 360,000 active; activity change, % at 57.5 µM; in the data active means activity change below about -50%; inconclusive means mostly about -30% to -49%
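Secreted IL-1B measured by AlphaLISA bead assay after 16 h compound exposure of THP-1 cells; compounds (final up to 57.5 uM) added 1 h before LPS (250 ng/mL) and ATP (1.25 mM) stimulation; lower signal means less secretion.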
CtBP-E1A inh – CtBP/E1A binding inhibition; AlphaScreen GST-E1A/His-CtBP binding, 1536-well; active compounds read low; 0.49% of 340,000 active; activity change, % (concentration not given with the values); in the data active means activity change below about -65%; inconclusive means mostly about -30% to -63%
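GST-E1A and His-tagged CtBP (125 nM each as 5X stock) were preincubated with pin-transferred compound for 2 h at 37 °C in the dark, then glutathione donor and nickel acceptor beads were added for 1 h before AlphaScreen reading.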
TDP1 cell CPT – growth inhibition of DT40 Tdp1-/-;hTDP1 cells with camptothecin (screen for TDP1 inhibitors); 12% of 420,000 active; Potency, µM (top dose mostly 46.2 µM), for the others: at the top dose activity change, negative = growth inhibition, most hits filed as inhibitors; chicken DT40 Tdp1-/-;hTDP1 cells + 20 nM CPT, ATP luminescence, 48 h; AID 686979; further: potency means the concentration at half of the fitted maximal effect; nearly all actives have a fitted effect of over 55% in size
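Cell growth measured by CellTiter-Glo luminescence after a minimum 48 h, 37 C compound exposure with 20 nM CPT in Tdp1-knockout DT40 cells stably expressing hTDP1, seeded 400/well; qHTS titration format.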
* marks the source's active call; other numbers are inactive results; [ ] = dose if it differs, or a comment. In the library only some 18% were active in any assay of this set; here they are far more common. Unless noted, the call rests on the fitted dose curve; in most records, active means well fitted curve in the direction sought with a large enough effect; inconclusive means small, poorly fitted or top-dose-only effect, or another doubt; inactive means no such curve, though single readings can be large; an effect the other way counts as inactive or inconclusive. On the % scale 0 is the no-effect control and ±100 the full control effect.

How did CCOc1ccc(-c2cccc(NS(=O)(=O)c3ccc(F)cc3F)c2)nn1 do in these assays?
TDP1 inh: 9%; DT40 TDP1 no CPT: inconclusive; TDP1 cell CPT: inconclusive

Results for CCC(C(=O)NC1CCCC1)n1c(-c2ccccn2)nc2ccccc21 (stereo not given) ?
Six1-Eya2 inh: -7; DT40 TDP1 no CPT: 8.2µM*; IL1B secr inh: 28; CtBP-E1A inh: 5; TDP1 cell CPT: 7.3µM*

What do the screens show for `CCc1cc(=O)oc2cc(C)cc(OC(C)C(=O)NC3CC(C)(C)NC(C)(C)C3)c12` (stereo not given)?
TDP1 inh: 0%; Six1-Eya2 inh: 2; DT40 TDP1 no CPT: -10%; IL1B secr inh: -20; TDP1 cell CPT: -1%

How did Cc1ccc(Nc2nc(-c3ccc(S(=O)(=O)N4CCOCC4)cc3)cs2)cc1 do in these assays?
Six1-Eya2 inh: -2; DT40 TDP1 no CPT: inconclusive; IL1B secr inh: -23; CtBP-E1A inh: 3; TDP1 cell CPT: inconclusive

Results for O=C(CS(=O)c1ccc(C(F)(F)F)cc1[N+](=O)[O-])Oc1ccccc1 (stereo not given) ?
TDP1 inh: -5%; Six1-Eya2 inh: -2; DT40 TDP1 no CPT: 4.6µM*; IL1B secr inh: -114*; CtBP-E1A inh: -2; TDP1 cell CPT: 5.8µM*

Results for CN1OC[C@@H]2CN(C(=O)c3ccco3)[C@H](c3ccc(-c4ccc(C#N)cc4)cc3)C[C@@H]21 ?
Six1-Eya2 inh: -5; DT40 TDP1 no CPT: inconclusive; IL1B secr inh: -13; CtBP-E1A inh: -23; TDP1 cell CPT: inconclusive

How did O=C1/C(=C/c2ccncc2)SC(=S)N1C1CCS(=O)(=O)C1 (stereo not given) do in these assays?
TDP1 inh: -2%; Six1-Eya2 inh: -7; DT40 TDP1 no CPT: 8.2µM*; IL1B secr inh: -92*; CtBP-E1A inh: -16; TDP1 cell CPT: 5.8µM*

How did CCOC(=O)c1c(C)[nH]c(C2=NNC(=Nc3ccccc3OC)SC2)c1C do in these assays?
TDP1 inh: 9%; Six1-Eya2 inh: inconclusive; DT40 TDP1 no CPT: 18µM*; IL1B secr inh: -62*; CtBP-E1A inh: inconclusive; TDP1 cell CPT: inconclusive

What do the screens show for `CC(C)(C)C1CCN2CCCC(c3ccc([N+](=O)[O-])cc3)(C1)C21OCCO1` (stereo not given)?
Six1-Eya2 inh: -28; DT40 TDP1 no CPT: inconclusive; IL1B secr inh: 26; CtBP-E1A inh: -7; TDP1 cell CPT: 21µM*

How did Cc1ccc(Cc2c(C)nc3nc(SCC(=O)NCCCN4CCCCC4)nn3c2C)cc1 do in these assays?
TDP1 inh: 4%[0.0935 µM]; Six1-Eya2 inh: -7; DT40 TDP1 no CPT: -15%; IL1B secr inh: -62*; CtBP-E1A inh: 0; TDP1 cell CPT: 3%

How did NC(=O)c1sc(=S)n2c1[nH]c(=O)c1sccc12 do in these assays?
TDP1 inh: 2%; Six1-Eya2 inh: inconclusive; DT40 TDP1 no CPT: -4%; IL1B secr inh: 40; CtBP-E1A inh: -82*; TDP1 cell CPT: -13%

What do the screens show for `CCc1nc2ccc(C(=O)NCCN3CCCC3)cn2c1N(C)Cc1ccc(OC)cc1`?
Six1-Eya2 inh: 0; DT40 TDP1 no CPT: inconclusive; IL1B secr inh: inconclusive; CtBP-E1A inh: -5; TDP1 cell CPT: inconclusive

What do the screens show for `COCC(=O)N(C)[C@H]1C[C@H]2c3cc(-c4ccccc4)ccc3CCN2C(=O)[C@H]1[C@H](C)O`?
Six1-Eya2 inh: 4; DT40 TDP1 no CPT: -24%; IL1B secr inh: 11; CtBP-E1A inh: 4; TDP1 cell CPT: 12%

Results for CC(c1ccco1)N(C(=O)c1cccs1)c1ccccn1 (stereo not given) ?
TDP1 inh: 0%; Six1-Eya2 inh: 6; DT40 TDP1 no CPT: -14%; IL1B secr inh: -8; CtBP-E1A inh: 3; TDP1 cell CPT: -10%

Results for CCCN(C(=O)c1cc2c(s1)-c1ccccc1OC2)c1ccc(C(C)C)cc1 ?
TDP1 inh: -8%
